From ChEMBL document CHEMBL2218924, “A broad activity screen in support of a chemogenomic map for kinase signalling research and drug discovery” (Biochem J, 2013) come the findings set out here.

Assay [1] deals with Serine/threonine-protein kinase 33 (Homo sapiens) (UniProt Q9BYT3). Conditions: at 1 µM.
Assay [2] has the same target. The conditions noted are these: at 10 µM.
Assay [3] addresses Serine/threonine-protein kinase PLK2 (Homo sapiens) (UniProt Q9NYY3). The conditions noted are these: at 1 µM.
The target is the same in assay [4]. The conditions noted are these: at 10 µM.
The target in assay [5] is Tyrosine-protein kinase SYK (Homo sapiens) (UniProt P43405). The conditions noted are these: at 1 µM.
Assay [6] has the same target. Conditions: at 10 µM.
Assay [7] deals with T1, Mitogen-activated protein kinase kinase kinase 7 (Homo sapiens) (UniProt O43318).
T1 sequence (whole entry): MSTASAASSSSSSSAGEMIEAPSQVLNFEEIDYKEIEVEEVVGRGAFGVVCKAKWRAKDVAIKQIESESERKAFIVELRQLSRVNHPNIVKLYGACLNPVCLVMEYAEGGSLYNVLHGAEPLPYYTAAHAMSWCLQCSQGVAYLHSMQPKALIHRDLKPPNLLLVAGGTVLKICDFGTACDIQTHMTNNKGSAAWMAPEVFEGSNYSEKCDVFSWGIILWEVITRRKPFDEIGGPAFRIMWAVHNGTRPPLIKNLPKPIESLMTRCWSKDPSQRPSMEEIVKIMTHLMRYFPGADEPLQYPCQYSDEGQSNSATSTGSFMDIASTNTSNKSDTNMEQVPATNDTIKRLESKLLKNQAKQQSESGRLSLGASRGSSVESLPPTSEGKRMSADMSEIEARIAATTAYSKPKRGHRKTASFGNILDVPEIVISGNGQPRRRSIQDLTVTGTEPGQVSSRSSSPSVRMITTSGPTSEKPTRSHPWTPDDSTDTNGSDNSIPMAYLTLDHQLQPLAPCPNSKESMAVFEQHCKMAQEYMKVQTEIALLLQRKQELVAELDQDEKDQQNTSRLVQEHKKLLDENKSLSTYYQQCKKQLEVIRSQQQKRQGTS
The conditions noted are these: at 1 µM.

The target of assay [8] is T1, Mitogen-activated protein kinase kinase kinase 7 (Homo sapiens). The conditions noted are these: at 10 µM.
For assay [9], the target named is T2, Serine/threonine-protein kinase TAO1 (Homo sapiens) (UniProt Q7L7X3).
T2 sequence (whole entry): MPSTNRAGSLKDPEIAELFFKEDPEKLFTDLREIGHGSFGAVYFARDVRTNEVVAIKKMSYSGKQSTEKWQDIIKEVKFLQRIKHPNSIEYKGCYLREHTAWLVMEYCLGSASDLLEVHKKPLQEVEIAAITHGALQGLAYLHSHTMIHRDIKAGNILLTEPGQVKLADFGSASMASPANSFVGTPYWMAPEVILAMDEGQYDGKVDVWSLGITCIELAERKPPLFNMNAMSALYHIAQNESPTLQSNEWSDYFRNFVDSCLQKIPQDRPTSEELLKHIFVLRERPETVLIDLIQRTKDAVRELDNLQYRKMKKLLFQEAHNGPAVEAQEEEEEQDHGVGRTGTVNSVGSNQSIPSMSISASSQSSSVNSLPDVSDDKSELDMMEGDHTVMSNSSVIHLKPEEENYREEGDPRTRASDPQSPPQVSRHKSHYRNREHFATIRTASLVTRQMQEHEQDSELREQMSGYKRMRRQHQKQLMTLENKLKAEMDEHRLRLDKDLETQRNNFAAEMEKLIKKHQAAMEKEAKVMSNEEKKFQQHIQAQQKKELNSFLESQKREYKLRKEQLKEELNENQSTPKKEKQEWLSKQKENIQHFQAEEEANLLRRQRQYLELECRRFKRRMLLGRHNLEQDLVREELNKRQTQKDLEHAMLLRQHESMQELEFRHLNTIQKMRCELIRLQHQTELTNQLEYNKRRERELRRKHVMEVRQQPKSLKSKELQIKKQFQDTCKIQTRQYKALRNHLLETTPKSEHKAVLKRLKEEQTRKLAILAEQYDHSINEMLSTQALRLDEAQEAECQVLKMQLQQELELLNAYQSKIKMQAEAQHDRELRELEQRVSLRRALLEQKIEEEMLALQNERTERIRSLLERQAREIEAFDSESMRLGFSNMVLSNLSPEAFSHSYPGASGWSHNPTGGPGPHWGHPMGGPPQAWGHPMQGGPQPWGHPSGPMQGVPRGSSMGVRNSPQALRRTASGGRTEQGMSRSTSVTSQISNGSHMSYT
Conditions: at 1 µM.

Assay [10] deals with T2, Serine/threonine-protein kinase TAO1 (Homo sapiens). Conditions: at 10 µM.
The target in assay [11] is T3, Serine/threonine-protein kinase TAO2 (Homo sapiens) (UniProt Q9UL54).
T3 sequence (whole entry): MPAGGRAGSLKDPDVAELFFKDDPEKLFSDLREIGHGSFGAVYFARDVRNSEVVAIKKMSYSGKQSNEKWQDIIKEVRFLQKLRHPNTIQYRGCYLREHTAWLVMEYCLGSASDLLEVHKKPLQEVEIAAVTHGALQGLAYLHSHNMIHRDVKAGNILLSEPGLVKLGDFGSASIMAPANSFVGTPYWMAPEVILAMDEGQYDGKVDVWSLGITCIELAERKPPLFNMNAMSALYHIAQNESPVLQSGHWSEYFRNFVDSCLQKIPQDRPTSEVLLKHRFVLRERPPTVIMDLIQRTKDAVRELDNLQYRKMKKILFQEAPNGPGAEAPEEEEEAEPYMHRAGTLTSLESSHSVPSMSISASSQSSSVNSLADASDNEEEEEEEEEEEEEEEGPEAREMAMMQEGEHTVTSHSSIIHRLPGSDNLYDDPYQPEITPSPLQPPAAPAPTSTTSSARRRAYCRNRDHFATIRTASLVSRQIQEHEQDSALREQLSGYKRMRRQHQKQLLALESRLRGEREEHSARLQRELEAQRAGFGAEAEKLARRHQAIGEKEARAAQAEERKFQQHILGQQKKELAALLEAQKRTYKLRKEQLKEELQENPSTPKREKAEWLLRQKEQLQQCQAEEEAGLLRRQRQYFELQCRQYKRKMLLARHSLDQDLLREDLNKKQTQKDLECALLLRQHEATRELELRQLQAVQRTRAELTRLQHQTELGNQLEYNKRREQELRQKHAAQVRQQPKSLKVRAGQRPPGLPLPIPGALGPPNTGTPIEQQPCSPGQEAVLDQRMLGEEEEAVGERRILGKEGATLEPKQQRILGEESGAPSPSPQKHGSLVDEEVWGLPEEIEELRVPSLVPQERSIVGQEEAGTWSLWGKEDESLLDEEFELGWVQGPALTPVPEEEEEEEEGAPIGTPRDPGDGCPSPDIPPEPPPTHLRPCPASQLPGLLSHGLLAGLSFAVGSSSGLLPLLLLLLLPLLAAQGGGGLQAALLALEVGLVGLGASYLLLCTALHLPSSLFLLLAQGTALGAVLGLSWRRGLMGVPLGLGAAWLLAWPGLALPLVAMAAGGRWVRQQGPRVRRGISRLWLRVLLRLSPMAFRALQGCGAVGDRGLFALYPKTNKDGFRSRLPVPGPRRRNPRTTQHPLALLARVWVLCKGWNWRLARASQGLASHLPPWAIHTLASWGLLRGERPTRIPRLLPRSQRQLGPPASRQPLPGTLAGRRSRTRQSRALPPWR
The conditions noted are these: at 1 µM.

For assay [12], the target named is T3, Serine/threonine-protein kinase TAO2 (Homo sapiens). The conditions noted are these: at 10 µM.
The target in assay [13] is T4, Serine/threonine-protein kinase TAO3 (Homo sapiens) (UniProt Q9H2K8).
T4 sequence (whole entry): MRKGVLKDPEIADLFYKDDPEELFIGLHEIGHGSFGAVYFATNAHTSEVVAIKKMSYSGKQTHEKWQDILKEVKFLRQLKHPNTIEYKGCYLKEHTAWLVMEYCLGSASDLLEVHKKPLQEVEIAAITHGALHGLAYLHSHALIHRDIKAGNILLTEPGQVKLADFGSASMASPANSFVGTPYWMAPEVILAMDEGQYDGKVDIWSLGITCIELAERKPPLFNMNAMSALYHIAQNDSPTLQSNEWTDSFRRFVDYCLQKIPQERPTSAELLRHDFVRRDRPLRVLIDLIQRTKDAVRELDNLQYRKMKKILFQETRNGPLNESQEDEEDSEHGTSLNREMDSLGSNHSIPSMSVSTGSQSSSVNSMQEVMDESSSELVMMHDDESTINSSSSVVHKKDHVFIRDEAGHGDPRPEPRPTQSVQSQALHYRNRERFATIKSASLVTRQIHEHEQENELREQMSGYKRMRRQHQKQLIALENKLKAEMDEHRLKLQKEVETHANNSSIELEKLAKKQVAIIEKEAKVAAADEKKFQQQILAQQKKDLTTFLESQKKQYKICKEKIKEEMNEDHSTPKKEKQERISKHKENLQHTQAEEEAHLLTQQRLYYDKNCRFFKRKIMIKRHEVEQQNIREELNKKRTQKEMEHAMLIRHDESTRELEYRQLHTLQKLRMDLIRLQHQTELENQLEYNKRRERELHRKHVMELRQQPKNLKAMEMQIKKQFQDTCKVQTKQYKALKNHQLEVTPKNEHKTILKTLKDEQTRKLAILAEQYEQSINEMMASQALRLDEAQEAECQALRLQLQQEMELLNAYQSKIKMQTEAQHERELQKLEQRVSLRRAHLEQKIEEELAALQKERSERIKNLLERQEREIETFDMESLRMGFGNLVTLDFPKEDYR
The conditions noted are these: at 1 µM.

Assay [14] addresses T4, Serine/threonine-protein kinase TAO3 (Homo sapiens). The conditions noted are these: at 10 µM.
The target in assay [15] is T5, Serine/threonine-protein kinase TBK1 (Homo sapiens) (UniProt Q9UHD2).
T5 sequence (whole entry): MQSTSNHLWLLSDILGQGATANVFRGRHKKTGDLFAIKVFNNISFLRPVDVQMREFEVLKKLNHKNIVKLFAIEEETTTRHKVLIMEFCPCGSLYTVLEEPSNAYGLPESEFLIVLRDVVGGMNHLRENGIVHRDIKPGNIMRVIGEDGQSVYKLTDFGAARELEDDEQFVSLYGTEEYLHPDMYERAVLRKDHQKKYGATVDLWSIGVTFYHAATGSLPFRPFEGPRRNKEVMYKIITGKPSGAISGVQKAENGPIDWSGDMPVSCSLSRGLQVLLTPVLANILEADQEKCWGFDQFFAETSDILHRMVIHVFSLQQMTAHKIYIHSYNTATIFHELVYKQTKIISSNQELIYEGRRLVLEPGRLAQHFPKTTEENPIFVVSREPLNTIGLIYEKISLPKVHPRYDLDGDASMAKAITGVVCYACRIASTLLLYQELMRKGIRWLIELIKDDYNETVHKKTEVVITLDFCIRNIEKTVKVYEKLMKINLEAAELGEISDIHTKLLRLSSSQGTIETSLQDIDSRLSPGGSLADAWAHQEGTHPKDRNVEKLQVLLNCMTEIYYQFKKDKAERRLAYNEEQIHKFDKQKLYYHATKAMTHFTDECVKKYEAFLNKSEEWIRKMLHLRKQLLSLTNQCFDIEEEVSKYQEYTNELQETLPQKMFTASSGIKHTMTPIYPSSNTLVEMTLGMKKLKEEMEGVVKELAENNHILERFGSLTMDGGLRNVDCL
Conditions: at 1 µM.

Assay [16] has as its target T5, Serine/threonine-protein kinase TBK1 (Homo sapiens). The conditions noted are these: at 10 µM.
Assay [17] has as its target T6, TGF-beta receptor type-1 (Homo sapiens) (UniProt P36897).
T6 sequence (whole entry): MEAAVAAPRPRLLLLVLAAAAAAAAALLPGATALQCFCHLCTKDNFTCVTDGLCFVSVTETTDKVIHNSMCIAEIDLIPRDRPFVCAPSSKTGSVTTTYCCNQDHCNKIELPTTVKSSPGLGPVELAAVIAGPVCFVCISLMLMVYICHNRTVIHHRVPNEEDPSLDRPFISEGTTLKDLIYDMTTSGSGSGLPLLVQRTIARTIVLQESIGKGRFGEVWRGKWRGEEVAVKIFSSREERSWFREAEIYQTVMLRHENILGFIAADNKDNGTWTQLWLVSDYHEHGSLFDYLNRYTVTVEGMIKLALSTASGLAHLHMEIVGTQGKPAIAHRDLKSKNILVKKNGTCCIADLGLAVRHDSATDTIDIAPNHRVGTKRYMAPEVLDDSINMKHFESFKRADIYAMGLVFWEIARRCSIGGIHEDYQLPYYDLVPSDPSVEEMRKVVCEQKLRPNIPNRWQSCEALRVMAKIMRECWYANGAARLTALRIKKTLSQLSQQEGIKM
Conditions: at 1 µM.

Assay [18] deals with T6, TGF-beta receptor type-1 (Homo sapiens). The conditions noted are these: at 10 µM.
Assay [19] addresses Insulin-like growth factor 1 receptor (Homo sapiens) (UniProt P08069). The conditions noted are these: at 1 µM.
The target is the same in assay [20]. The conditions noted are these: at 10 µM.

Sequence of Serine/threonine-protein kinase 33 (Homo sapiens) (Q9BYT3 whole entry, looked up): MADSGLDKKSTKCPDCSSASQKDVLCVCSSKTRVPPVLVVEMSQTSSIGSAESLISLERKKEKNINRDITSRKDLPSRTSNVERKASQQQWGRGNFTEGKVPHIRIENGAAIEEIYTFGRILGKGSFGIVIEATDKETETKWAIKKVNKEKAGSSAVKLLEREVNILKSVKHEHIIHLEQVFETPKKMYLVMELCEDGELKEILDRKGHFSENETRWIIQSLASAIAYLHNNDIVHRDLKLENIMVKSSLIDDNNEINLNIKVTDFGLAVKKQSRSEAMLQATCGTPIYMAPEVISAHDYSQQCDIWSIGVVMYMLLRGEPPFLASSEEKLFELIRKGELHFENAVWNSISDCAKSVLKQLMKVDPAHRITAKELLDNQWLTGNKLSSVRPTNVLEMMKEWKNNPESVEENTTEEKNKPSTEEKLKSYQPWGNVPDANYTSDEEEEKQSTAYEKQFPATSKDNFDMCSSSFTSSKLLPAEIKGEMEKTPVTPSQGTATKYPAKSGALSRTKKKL
Sequence of Insulin-like growth factor 1 receptor (Homo sapiens) (P08069 31-736 limits assumed): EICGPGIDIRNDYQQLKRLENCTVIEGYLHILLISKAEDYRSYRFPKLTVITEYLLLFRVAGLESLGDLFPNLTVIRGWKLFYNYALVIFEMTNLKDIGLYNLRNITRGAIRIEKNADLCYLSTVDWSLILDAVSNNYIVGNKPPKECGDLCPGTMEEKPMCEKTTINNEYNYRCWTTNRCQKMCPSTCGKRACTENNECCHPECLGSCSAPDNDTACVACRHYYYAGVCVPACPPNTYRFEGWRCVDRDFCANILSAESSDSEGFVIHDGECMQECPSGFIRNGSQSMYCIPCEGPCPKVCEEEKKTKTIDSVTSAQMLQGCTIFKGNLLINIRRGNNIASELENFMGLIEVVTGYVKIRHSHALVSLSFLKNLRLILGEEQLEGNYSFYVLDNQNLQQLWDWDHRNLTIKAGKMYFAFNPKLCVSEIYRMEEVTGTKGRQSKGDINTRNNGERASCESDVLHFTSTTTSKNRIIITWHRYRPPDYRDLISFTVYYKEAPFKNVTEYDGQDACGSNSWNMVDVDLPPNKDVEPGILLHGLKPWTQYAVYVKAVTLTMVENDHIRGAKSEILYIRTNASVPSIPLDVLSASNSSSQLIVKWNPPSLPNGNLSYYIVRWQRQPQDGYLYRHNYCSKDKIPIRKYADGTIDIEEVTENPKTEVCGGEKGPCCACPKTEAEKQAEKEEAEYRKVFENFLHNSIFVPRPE
Sequence of Insulin-like growth factor 1 receptor (Homo sapiens) (P08069 741-1367 limits assumed): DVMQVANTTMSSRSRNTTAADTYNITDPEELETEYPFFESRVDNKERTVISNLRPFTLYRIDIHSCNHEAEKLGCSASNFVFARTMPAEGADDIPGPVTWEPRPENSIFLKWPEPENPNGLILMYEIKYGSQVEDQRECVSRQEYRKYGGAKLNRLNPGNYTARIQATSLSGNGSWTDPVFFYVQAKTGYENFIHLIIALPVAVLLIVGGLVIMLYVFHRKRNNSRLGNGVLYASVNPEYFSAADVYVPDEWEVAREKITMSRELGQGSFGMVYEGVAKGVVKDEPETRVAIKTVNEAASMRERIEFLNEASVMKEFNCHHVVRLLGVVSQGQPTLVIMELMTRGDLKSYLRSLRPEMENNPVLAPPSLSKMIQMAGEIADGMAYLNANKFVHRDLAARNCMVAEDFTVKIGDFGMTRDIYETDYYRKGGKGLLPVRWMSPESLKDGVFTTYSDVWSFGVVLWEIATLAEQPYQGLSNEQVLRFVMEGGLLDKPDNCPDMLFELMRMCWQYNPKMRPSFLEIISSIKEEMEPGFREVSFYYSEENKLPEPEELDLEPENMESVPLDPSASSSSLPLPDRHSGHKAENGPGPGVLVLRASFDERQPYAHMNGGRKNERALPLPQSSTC
Sequence of Serine/threonine-protein kinase PLK2 (Homo sapiens) (Q9NYY3 whole entry, looked up): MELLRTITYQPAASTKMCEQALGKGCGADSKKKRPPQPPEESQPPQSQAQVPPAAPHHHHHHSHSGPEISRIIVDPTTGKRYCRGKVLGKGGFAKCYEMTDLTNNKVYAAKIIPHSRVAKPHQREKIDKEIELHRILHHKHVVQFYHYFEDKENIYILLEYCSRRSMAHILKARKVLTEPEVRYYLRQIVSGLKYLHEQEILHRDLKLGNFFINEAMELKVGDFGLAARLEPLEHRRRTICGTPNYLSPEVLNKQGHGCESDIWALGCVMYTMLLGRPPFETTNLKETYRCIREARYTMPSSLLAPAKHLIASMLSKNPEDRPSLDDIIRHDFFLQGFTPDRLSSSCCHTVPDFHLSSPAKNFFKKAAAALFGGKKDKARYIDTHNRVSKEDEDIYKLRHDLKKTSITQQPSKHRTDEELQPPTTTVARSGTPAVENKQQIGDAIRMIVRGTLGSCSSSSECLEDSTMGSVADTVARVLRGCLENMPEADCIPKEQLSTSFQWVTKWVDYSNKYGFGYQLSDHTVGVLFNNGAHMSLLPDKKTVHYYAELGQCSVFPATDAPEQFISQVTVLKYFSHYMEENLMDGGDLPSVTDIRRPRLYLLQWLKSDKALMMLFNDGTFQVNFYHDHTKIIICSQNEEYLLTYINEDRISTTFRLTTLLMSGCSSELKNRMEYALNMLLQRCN

On to `CC(C)[C@H](CO)Nc1nc(Nc2cccc(Cl)c2)c2ncn(C(C)C)c2n1`, for which the residual activity in [1] was 89%; in assay [2] it was 53%; in assay [3] it was 101%; in assay [4] it was 86%; in [5] it was 102%; in [6], 60%. Besides, the residual activity in assay [7] was determined as 73%; in assay [8], 20%; in assay [9], 82%; in assay [10], 26%; in [11], 98%; in [12] it was 49%. The residual activity in [13] worked out at 82%; in [14], 32%; in assay [15], 90%; in [16], 66%; in assay [17], 95%; in [18], 93%. Further, the residual activity worked out at 48% in assay [19] and 12% in [20].

On to `COc1cc(OC)c(/C=C2\C(=O)Nc3ccccc32)c(OC)c1`, for which the residual activity in assay [1] was determined as 92%; in [2] it was 92%; in [3], 100%; in assay [4], 92%; in [5] it was 102%; in assay [6], 96%. Further, the residual activity in [7] came to 92%; in assay [8], 81%; in assay [9], 95%; in [10], 83%; in [11] it was 104%; in assay [12], 81%. The residual activity in assay [13] stood at 90%; in [14] it was 68%; in [15], 61%; in assay [16], 56%; in assay [17] it was 79%; in assay [18], 81%. In addition, the residual activity was determined as 95% in assay [19] and 98% in assay [20].
